Values joined by “and” are separate entries in the source; they are usually repeats but may differ in a detail not shown here. Identical values can stand only once. Hit rate of the full screen: of about 360,000 compounds, about 1,400 (0.39%) were called active. Cut-off read from the data, not from the text of the source: active = inhibition above about 21%; inactive = the rest. The sample as a whole holds a higher share of actives than the screen did.
The compounds below were run against Receptor-interacting serine/threonine-protein kinase 2 (Homo sapiens) (UniProt O43353) (assay: inhibitors of RIPK2 association with NOD2 – fluorescence, CHO cells, BLA complementation, primary screen (AID 624267;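 note: 0% = vehicle only and 100% = reference blocker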)). Settings: CHO BLA complementation NOD2-RIPK2, CCF4 ratio; at 4.98 µM; stronger effect = higher value.
Sequence of Receptor-interacting serine/threonine-protein kinase 2 (Homo sapiens) (O43353 whole entry, looked up): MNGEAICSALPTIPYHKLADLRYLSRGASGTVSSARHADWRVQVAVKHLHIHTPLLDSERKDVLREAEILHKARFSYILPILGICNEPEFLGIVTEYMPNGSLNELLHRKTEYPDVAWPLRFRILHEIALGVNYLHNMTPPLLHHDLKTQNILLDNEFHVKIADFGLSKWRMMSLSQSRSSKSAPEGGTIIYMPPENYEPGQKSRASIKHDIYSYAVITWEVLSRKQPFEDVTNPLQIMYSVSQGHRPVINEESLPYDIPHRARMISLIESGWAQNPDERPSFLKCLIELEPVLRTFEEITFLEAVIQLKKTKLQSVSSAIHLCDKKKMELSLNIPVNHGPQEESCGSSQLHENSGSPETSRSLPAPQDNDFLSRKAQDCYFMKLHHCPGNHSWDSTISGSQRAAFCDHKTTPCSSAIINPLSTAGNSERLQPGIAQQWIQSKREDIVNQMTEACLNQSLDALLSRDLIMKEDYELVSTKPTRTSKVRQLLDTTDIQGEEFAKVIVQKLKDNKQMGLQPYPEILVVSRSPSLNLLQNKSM

Compound | inhibition
COc1ccc(CNC(=O)CN2CCC(n3nnc4cc(F)ccc43)CC2)cc1 | -4.66% (inactive)
COc1ccc(C)cc1NC(=S)Nc1ccccc1SC | -5.8% (inactive)
Cc1cc2oc3ccc(NCCC4CCCN4C)cc3c(=O)c2cc1C (centres undefined) | 41.2% (active)
Cc1ccc(N(C(=O)c2sc(C)nc2C)C(C(=O)NC(C)(C)C)c2ccncc2)cc1 (centres undefined) | -19.7% (inactive)
Nc1ncnc2c1ncn2[C@@H]1O[C@H](C(=O)NS(=O)(=O)c2c(Cl)nc3sccn23)[C@@H](O)[C@H]1O | -5.91% (inactive)
O=C(CNC(=O)c1ccccc1)NCC(=O)OCc1ccc(Cl)cc1 | 1.19% (inactive)
Cc1cccc(NC(=O)c2nc(S(=O)(=O)Cc3ccccc3)ncc2Cl)c1 | 90.3% (active)
Cc1cccc2sc(N(CCCN(C)C)C(=O)CCS(=O)(=O)c3ccccc3)nc12 | 24.6% (active)
Cc1cccc(N2O[C@H]3C=CC2CCCC3)n1 | 9.84% (inactive)
O=[N+]([O-])c1cc(S(=O)(=O)NCCc2ccccn2)ccc1Cl | 5.34% (inactive)
O=C(CNC(=O)Cc1ccccc1)NCC(=O)OCC(=O)c1ccccc1Cl | -8.44% (inactive)
CC(=O)Nc1ccc(NC(=O)C(C)OC(=O)c2ccccc2C(=O)c2ccc(Cl)c([N+](=O)[O-])c2)cc1 (centres undefined) | 3.48% (inactive)
CN1CCC[C@@H]1CCO[C@](C)(c1ccccc1)c1ccc(Cl)cc1 | 14.6% (inactive)
O[C@H]1CN(Cc2cccs2)[C@@H](c2ccc(Cl)cc2)C[C@@H]1n1cc(C2CC2)nn1 | 5.68% (inactive)
O=[N+]([O-])c1c(NCCO)cc(Sc2nc3ccccc3s2)c2nonc12 | 86.9% (active)
CCCn1nc(Oc2nc(NC(C)C)nc(N(C)C)n2)ccc1=O | -6.09% (inactive)
NC(Cc1ccccc1)c1csc(Nc2cc(Oc3ccccc3)ncn2)n1 (centres undefined) | -5.36% (inactive)
O=C(COC(=O)c1ccccc1NC(=O)c1ccco1)Nc1ccc2c(c1)OC(F)(F)O2 | -2.03% (inactive)
CN(C)S(=O)(=O)c1cccc(C(=O)OCC(=O)N2CCCC2=O)c1 | -8.86% (inactive)
COCCNC(=O)C(c1ccc(C)o1)N(Cc1cccs1)C(=O)c1snc(C(N)=O)c1N (centres undefined) | -22% (inactive)
CCCCC(CC(C)O)c1n[nH]c(=S)n1-c1ccccc1 (centres undefined) | -17.4% (inactive)
Cc1cc(C)n2nc(C(=O)OCC(=O)N(CCC#N)c3ccc(F)cc3)nc2n1 | 5.67% (inactive)
O=C(/C=C/Sc1ncn[nH]1)c1ccc(Cl)cc1 | 21.3% (active)
O=S(=O)(Nc1ccccn1)c1cccc(S(=O)(=O)c2ccc(Cl)cc2)c1 | -8.24% (inactive)

Compound | inhibition
O=C1N(c2ccc(Cl)cc2)C(c2ccc(Cl)cc2)N2CCCN12 (centres undefined) | 8.61% (inactive)
COc1ccc(-c2cc(C(F)(F)F)nc(S(C)(=O)=O)n2)cc1OC | 36.7% (active)
C[C@@H]1CN([C@H](C)CO)C(=O)c2cc(-c3ccc(F)cc3)cnc2O[C@H]1CN(C)C(=O)c1ccc(F)cc1 | -5.43% (inactive)
O=C(NNC(=O)C1CCC1)c1ccccc1 | -5.53% (inactive)
CCOC(=O)Cc1c(C)nc2c(C#N)c(C)nn2c1C | 1.59% (inactive)
O=C(CN1CCCCC1)N1c2ccccc2Sc2ccc(C(F)(F)F)cc21 | 1.57% (inactive)
Nc1c(-c2cccc(Cl)c2)cnn1-c1cccc([N+](=O)[O-])c1 | -0.26% (inactive)
CC(=O)Nc1cccc(Nc2ccc(C#N)cc2)c1 | 3.65% (inactive)
COCCCn1c(Cc2csc(Nc3cccc(Cl)c3)n2)nnc1SCC(=O)OC1CCCCC1 | -7.45% (inactive)
CCc1nnc(NC(=O)CSc2nc3c(c(=O)n2-c2ccccc2OC)SCC3)s1 | -4.66% (inactive)
CCOC(=O)C1=C(C)NC2=C(C(=O)CC(C)(C)C2)C1c1ccsc1 (centres undefined) | 2.36% (inactive)
C=CC(COCc1ccccc1)N(Cc1ccccc1)S(=O)(=O)c1ccccc1Br (centres undefined) | 0.84% (inactive)
CCOc1ccc(C2=CC(c3ccccc3)n3ncnc3N2)cc1 (centres undefined) | 42.2% (active)
C/C(=C/c1ccccc1)C(=O)N1CCN(c2ccccc2)CC1 | -2.58% (inactive)
Cc1nn(C)cc1N1C(=O)c2cccc3c(N)ccc(c23)C1=O | 24.3% (active)
COc1ccc(C(C(=O)NCc2ccccc2)n2c(=O)c(-c3ccccc3)nc3ccccc32)cc1 (centres undefined) | -6.05% (inactive)
COCCN(C(=O)CSCc1ccc(C)cc1)c1c(N)n(CC(C)C)c(=O)[nH]c1=O | -4.76% (inactive)
O=C(CNC(=O)OCc1ccccc1)Oc1cc2oc(=O)cc(-c3ccccc3)c2cc1Cl | 52.2% (active)
O=C(c1cccc(-n2cccc2)c1)N1CCN(S(=O)(=O)c2ccc(F)cc2)CC1 | -0.82% (inactive)
Cc1nnc(SCC(=O)NC2CCCC2)s1 | -7.66% (inactive)
O=C(O)c1ccc2c(c1)C(=O)N(c1ccc(/C=C/C(=O)c3ccccc3)cc1)C2=O | 23.8% (active)
CCN(CC)S(=O)(=O)c1ccc2[nH]c(=O)cc(C(=O)N(C)C3CCS(=O)(=O)C3)c2c1 (centres undefined) | -6.75% (inactive)
O=C(CCc1ccccc1)NCCc1cccs1 | -5.14% (inactive)
CCCCn1nnnc1C1(C)CCC(=O)N1Cc1ccc(OC)c(OC)c1 (centres undefined) | -13.3% (inactive)

Compound | inhibition
Cc1ccc2[nH]c(C)c(CCNC(=O)NC3CCCCC3)c2c1 | 10.4% (inactive)
Cc1nnc(SCC(=O)Nn2cnnc2)s1 | 34.9% (active)
Cc1ncoc1C(=O)N1CCCC(C(=O)c2ccc3c4c(cccc24)CC3)C1 (centres undefined) | 1.4% (inactive)
CC(Oc1ccccc1)C(=O)Nc1oc(-c2ccco2)c(-c2ccco2)c1C#N (centres undefined) | -14.4% (inactive)
CC(C)c1cc(C(=O)N/N=C/c2ccoc2)c(O)c(C(C)C)c1 | -15.4% (inactive)
COc1cccc(CNC(=O)COC(=O)CN2C(=O)NC3(CCCCC3C)C2=O)c1 (centres undefined) | -6.08% (inactive)
COc1ccc(-c2nc3cc(C)ccn3c2NC2CCCCC2)cc1SC1CCCCC1 | -6.71% (inactive) and 17.4% (inactive)
C=CCNC(=O)COC(=O)c1ccccc1C(=O)N(C)C1CCCCC1 | -6.21% (inactive)
COc1ccc(-c2nc3cnccn3c2NC2CCCCC2)cc1-c1cccc(Cl)c1 | 27.1% (active) and 52.4% (active)
COc1ccccc1CSc1ncc(-c2ccc([N+](=O)[O-])cc2)[nH]1 | 29.2% (active)
CN1CCN(/N=C/c2ccc(-c3ccc([N+](=O)[O-])cc3)o2)CC1 | 21.4% (active)
COc1ccc(C2CC(c3cccs3)Nc3nnnn32)cc1 (centres undefined) | -2.81% (inactive)
O=C(/C=C/c1ccc(N2CCOCC2)cc1)c1ccccc1 | 30.6% (active)
COc1cccc2sc(N(CCCN(C)C)C(=O)CCS(=O)(=O)c3ccccc3)nc12 | 31.7% (active)
COC(=O)c1ccc(C2NC(=O)NC(C)=C2C(=O)N(C)C)cc1 (centres undefined) | -10% (inactive)
Cc1cccc(C)c1NC(=O)CCS(=O)(=O)c1cccc2nsnc12 | 7.27% (inactive)
N#Cc1cc([N+](=O)[O-])ccc1NCC1CCCO1 (centres undefined) | -32.9% (inactive)
O=C(NCc1ccncc1)C1CCN(C(=O)c2cccc(Cl)c2)CC1 | -2.02% (inactive)
COc1cccc(C(=O)OCc2cc(=O)oc3c(C)c(C)ccc23)c1OC | -0.79% (inactive)
CC(C)(C)NC(=O)COC(=O)c1cc(Br)ccc1Cl | -6.13% (inactive)
COC(=O)N1CN(C(=O)OC)CN(C(=O)OC)C1 | -12.2% (inactive)
Brc1ccc(C2=CC(c3ccco3)n3ncnc3N2)cc1 (centres undefined) | 24.6% (active)
COc1ccc(NC(=O)/C(Cl)=C(/Cl)S(=O)Cc2ccc(C)cc2)cn1 (centres undefined) | 95.1% (active)
Cc1cc(C)nc(NC(=O)Nc2ccccc2C(F)(F)F)n1 | 7.62% (inactive)

Compound | inhibition
Cc1ccc(C(=O)CN2C(=O)NC3(CCOc4ccccc43)C2=O)s1 (centres undefined) | -4.27% (inactive)
O=C(Cc1csc(Nc2nc(=S)[nH]c3ccccc23)n1)NCCCN1CCN(c2cccc(Cl)c2)CC1 | 38.1% (active)
CC(OC(=O)c1cc2ccccc2o1)C(=O)Nc1ccc(N2CCOCC2)cc1 (centres undefined) | -6.36% (inactive)
CCC(CC)COC(=O)C1=C(C)NC(=O)NC1c1ccc([N+](=O)[O-])cc1 (centres undefined) | 7.52% (inactive)
C[C@H]1CN([C@@H](C)CO)C(=O)Cc2cc(NC(=O)Cc3ccccc3)ccc2O[C@H]1CN(C)S(=O)(=O)c1cccs1 | -4.34% (inactive)
CCCc1ccc(-c2csc(NC(=O)Cc3cccs3)n2)cc1 | 21.1% (active)
Cc1ccc(S(=O)(=O)n2cnc3ccccc32)c(C)c1 | 3.17% (inactive)
O=C(COc1nsnc1N1CCOCC1)Nc1ccccc1Cl | -6.94% (inactive)
O=C(CCC(=O)N1CCCC1)Nc1ccc([N+](=O)[O-])cc1 | -7.75% (inactive)
CCOc1ccc(NC(=O)C/C(C)=N/NC(=O)Cc2cccs2)cc1 | -21.5% (inactive)
COc1cc2nnn(-c3ccncc3)c2cc1OC | -0.06% (inactive)
CCOc1ccc(CN2CCC(n3nccc3NC(=O)C3CC3)CC2)cc1CO | -4.91% (inactive)
Cc1ccsc1-c1cc(C(=O)O)c2c(ccc3ccccc32)n1 | 0.09% (inactive)
FC(F)Oc1ccccc1C1CC(c2ccc(Br)s2)Nc2ncnn21 (centres undefined) | -2.05% (inactive)
O=C(CNS(=O)(=O)c1ccc2ccccc2c1)Nc1ccc(F)c(F)c1F | -7.54% (inactive)
COc1cc(NS(=O)(=O)c2ccc3ccccc3c2)c2ncccc2c1 | 29.3% (active)
CCOc1ccc(S(=O)(=O)NCc2ccc3c(c2)OCO3)cc1C | -3.55% (inactive)
CCOc1ccc(/C(O)=C2/C(=O)C(=O)N(Cc3cccnc3)C2c2ccc(N(C)C)cc2)c(C)c1 (centres undefined) | -5.35% (inactive)
O=S(=O)(c1ccccc1)N(Cc1cccc(F)c1)c1ccccc1 | -10.2% (inactive)
COc1ccccc1C(=O)Nc1nc2nc(-c3ccccc3)cc(=O)n2[nH]1 | -2.48% (inactive)
CCCc1cc(=O)oc2c(C)c(OCC(=O)Nc3ccccn3)ccc12 | -2.73% (inactive)
COc1cc(/C=N/NC(=O)Nc2ccccc2)ccc1OCCOc1ccccc1C | 9.59% (inactive)

— PubChem BioAssay AID624267 (The Scripps Research Institute Molecular Screening Center, 2012)
